{"source": "PubChem BioAssay", "key": {"[1]": {"test_system": "Wnt5a (protein binding on small-molecule microarray)", "test": "Wnt5a binders on small-molecule microarray, primary screen, biophysical, 635/667 nm fluorescence (AID 1142);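 also: fluorescence read at 667 nm with signal to noise per printed feature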", "settings": "635 nm fluorescence, higher = more signal"}, "[2]": {"test": "cell viability in Huh7 cells, primary screen, cytotoxicity control for HCV replication inhibitor project, CellTiter-Glo luminescence, basal, 48 h (AID 1143);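 also: Huh7 hepatoma cells carrying a hepatitis C replication reporter with no stimulus; test concentration not given here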", "settings": "Huh7 HCV replicon, higher = more signal, called active from +8 up or from −8 down"}, "[3]": {"test": "P. aeruginosa biofilm formation inhibitors, primary screen, PAO1 strain, BacTiter-Glo luminescence, LB-PBS (AID 1144)", "settings": "12 h, higher = more signal"}, "[4]": {"test": "CREB reporter modulators without forskolin, primary screen, cell-based, PC12, CRE-LacZ reporter, unstimulated (AID 1145)", "settings": "no forskolin, luminescence, 4.5 h, higher = more signal, called active from +8 up or from −8 down"}, "[5]": {"test": "CREB reporter modulators under forskolin, primary screen, cell-based, PC12, CRE-LacZ reporter, forskolin-stimulated (AID 1146);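 also: beta-galactosidase reporter signal reflecting CREB driven transcription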", "settings": "luminescence, 4.5 h, higher = more signal, called active from +8 up or from −8 down"}, "[6]": {"molecular_target": "Streptavidin (Streptomyces avidinii) (UniProt P22629)", "sequence (P22629 whole entry, looked up)": "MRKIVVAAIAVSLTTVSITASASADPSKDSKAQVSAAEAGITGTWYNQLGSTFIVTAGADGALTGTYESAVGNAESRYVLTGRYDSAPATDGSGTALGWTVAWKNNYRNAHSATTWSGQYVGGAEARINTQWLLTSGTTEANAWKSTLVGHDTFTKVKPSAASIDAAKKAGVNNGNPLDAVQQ", "test": "streptavidin binders on small-molecule microarray, primary screen, artefact control for SMM compound annotation, biophysical, 635/667 nm fluorescence (AID 1147);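 also: signal reflects streptavidin binding to arrayed compounds as a control protein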", "settings": "streptavidin binding, higher = more signal"}, "[7]": {"test": "small-molecule binders of probe aInhba, primary screen, biochemical, small-molecule microarray, 635/667 nm fluorescence (AID 1148);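 also: score merges 667nm spot fluorescence with signal-to-noise for antibody binding to printed compounds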", "settings": "higher = more signal"}, "[8]": {"molecular_target": "Torsin-1A (Homo sapiens) (UniProt O14656)", "sequence (O14656 whole entry, looked up)": "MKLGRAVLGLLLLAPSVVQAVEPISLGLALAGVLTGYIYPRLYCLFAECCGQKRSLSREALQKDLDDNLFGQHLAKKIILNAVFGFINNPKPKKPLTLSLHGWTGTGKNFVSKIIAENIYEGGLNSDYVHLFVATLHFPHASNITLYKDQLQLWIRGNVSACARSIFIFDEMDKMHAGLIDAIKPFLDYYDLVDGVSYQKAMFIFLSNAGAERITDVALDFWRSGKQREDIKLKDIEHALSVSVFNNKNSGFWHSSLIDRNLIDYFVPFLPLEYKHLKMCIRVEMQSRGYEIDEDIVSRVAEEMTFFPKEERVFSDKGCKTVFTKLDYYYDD", "test": "torsin A binders from cell lysate, primary screen, small-molecule microarray, wild-type, 635/667 nm (AID 1149)", "settings": "COS7 hTOR1A-WT lysate, 635 nm fluorescence, higher = more signal"}, "[9]": {"molecular_target": "Torsin-1A (Homo sapiens) (UniProt O14656)", "test": "small-molecule binders of mutant TOR1A in lysate, primary screen, cell lysate, small-molecule microarray, COS7 lysate, 635/667 nm fluorescence (AID 1150);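 also: score pools 667 nm emission and signal to noise measuring lysate protein binding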", "settings": "COS7 hTOR1A mutant lysate, 635 nm fluorescence, higher = more signal"}, "[10]": {"test_system": "Sonic hedgehog protein (Shh)", "test": "small-molecule binders of Shh protein, primary screen, biochemical, small-molecule microarray, 635/667 nm fluorescence (AID 1151);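 also: Shh protein binding to compounds spotted on small-molecule microarray slides; score combines spot fluorescence intensity with signal-to-noise across triplicate slides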", "settings": "small-molecule microarray binding, 635 nm fluorescence; higher = more signal"}, "[11]": {"test": "E. coli DRC41 culture turbidity changes, primary screen, E. coli filamentation inducer project, strain DRC41, OD650, 48 h (AID 1152);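 also: E. coli MC1000 strain DRC41 lacking acrAB efflux pump and sulA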", "settings": "E. coli DRC41 (acrAB sulA), higher = more signal, called active from +8 up or from −8 down"}, "[12]": {"test": "small-molecule binders of probe aLefty1, primary screen, biochemical, small-molecule microarray, 635/667 nm fluorescence (AID 1153);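 also: score merges spot fluorescence with signal-to-noise ratio from the scanned slide images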", "settings": "higher = more signal"}, "[13]": {"test": "PSAC antagonists in infected red cells, primary screen, cell-based, P. falciparum Indochina, OD700, 1 h (AID 1154)", "settings": "P. falciparum Indochina infected RBC osmotic lysis, higher = more signal, called active from +8 up or from −8 down"}, "[14]": {"test": "PSAC antagonists in infected red cells, primary screen, cell-based, P. falciparum Indochina, OD700, 2 h (AID 1155);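 also: lysis reports solute entry through the parasite surface anion channel PSAC; channel blockers reduce lysis of infected cells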", "settings": "P. falciparum Indochina infected erythrocytes, osmotic lysis OD700; higher = more signal, called active from +8 up or from −8 down"}, "[15]": {"test": "osmotic lysis modulators in infected erythrocytes, primary screen, PSAC antagonist project, cell-based, P. falciparum Indochina, OD700, 3 h (AID 1156)", "settings": "higher = more signal, called active from +8 up or from −8 down"}, "[16]": {"test": "PSAC antagonists in infected red cells, primary screen, cell-based, P. falciparum Indochina, OD700, 18 h (AID 1157)", "settings": "P. falciparum Indochina infected erythrocytes, osmotic lysis OD700, 18 h; higher = more signal, called active from +8 up or from −8 down"}, "[17]": {"test": "modulators of S6 phosphorylation in cells, primary screen, cell-based, A549, cytoblot, luminescence, serum-stimulated (AID 1158);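 also: serum-stimulated A549 lung adenocarcinoma cells; signal is phosphorylated S6 detected by cytoblot immunostaining with HRP secondary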", "settings": "A549 phospho-S6 cytoblot, 5 h, higher = more signal"}, "[18]": {"molecular_target": "NADPH oxidase 2 (Homo sapiens) (UniProt P04839)", "sequence (P04839 whole entry, looked up)": "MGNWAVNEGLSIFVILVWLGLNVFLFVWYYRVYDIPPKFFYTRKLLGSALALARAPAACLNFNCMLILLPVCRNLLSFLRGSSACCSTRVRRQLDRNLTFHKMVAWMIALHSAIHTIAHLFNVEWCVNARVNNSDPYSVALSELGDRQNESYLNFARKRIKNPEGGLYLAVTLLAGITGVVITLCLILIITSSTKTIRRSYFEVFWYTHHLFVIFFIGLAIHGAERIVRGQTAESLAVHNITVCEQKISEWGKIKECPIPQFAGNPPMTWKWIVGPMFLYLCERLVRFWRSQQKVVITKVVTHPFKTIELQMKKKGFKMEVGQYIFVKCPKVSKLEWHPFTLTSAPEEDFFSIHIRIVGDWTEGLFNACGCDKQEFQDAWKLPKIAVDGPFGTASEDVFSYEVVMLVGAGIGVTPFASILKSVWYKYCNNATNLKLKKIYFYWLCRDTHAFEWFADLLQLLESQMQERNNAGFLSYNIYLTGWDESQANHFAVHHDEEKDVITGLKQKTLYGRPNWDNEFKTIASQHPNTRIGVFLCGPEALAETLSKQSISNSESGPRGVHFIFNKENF", "test": "NOX2-dependent H2O2 signal modulators, primary screen, NOX inhibitor project, cell-based, HEK293-NOX2, PMA-stimulated, Amplex Red fluorescence (AID 1159); also: test concentration not given here", "settings": "45 min, higher = more signal, called active from +8 up or from −8 down"}, "[19]": {"molecular_target": "NADPH oxidase 4 (Homo sapiens) (UniProt Q9NPH5)", "sequence (Q9NPH5 whole entry, looked up)": "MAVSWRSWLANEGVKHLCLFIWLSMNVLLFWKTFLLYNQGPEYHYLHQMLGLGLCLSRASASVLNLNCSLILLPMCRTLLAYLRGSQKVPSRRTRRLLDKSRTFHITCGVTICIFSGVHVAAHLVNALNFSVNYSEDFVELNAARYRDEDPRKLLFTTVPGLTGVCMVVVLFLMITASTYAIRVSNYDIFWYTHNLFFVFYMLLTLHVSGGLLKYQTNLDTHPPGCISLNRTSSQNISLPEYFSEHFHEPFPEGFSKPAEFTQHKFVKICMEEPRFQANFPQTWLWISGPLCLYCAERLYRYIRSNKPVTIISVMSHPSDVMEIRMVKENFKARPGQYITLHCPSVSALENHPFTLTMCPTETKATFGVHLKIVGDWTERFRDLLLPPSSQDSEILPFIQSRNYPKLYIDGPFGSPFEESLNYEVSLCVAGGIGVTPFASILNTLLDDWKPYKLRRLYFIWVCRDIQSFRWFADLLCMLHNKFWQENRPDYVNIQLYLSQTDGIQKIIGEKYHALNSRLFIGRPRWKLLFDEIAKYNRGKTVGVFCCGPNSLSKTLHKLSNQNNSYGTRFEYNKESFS", "test": "NOX4-dependent H2O2 signal modulators, primary screen, NOX inhibitor project, cell-based, HEK293-NOX4, tetracycline-induced, Amplex Red fluorescence (AID 1160)", "settings": "45 min, higher = more signal, called active from +8 up or from −8 down"}, "[20]": {"molecular_target": "NADPH oxidase 5 (Homo sapiens) (UniProt Q96PH1)", "sequence (Q96PH1 whole entry, looked up)": "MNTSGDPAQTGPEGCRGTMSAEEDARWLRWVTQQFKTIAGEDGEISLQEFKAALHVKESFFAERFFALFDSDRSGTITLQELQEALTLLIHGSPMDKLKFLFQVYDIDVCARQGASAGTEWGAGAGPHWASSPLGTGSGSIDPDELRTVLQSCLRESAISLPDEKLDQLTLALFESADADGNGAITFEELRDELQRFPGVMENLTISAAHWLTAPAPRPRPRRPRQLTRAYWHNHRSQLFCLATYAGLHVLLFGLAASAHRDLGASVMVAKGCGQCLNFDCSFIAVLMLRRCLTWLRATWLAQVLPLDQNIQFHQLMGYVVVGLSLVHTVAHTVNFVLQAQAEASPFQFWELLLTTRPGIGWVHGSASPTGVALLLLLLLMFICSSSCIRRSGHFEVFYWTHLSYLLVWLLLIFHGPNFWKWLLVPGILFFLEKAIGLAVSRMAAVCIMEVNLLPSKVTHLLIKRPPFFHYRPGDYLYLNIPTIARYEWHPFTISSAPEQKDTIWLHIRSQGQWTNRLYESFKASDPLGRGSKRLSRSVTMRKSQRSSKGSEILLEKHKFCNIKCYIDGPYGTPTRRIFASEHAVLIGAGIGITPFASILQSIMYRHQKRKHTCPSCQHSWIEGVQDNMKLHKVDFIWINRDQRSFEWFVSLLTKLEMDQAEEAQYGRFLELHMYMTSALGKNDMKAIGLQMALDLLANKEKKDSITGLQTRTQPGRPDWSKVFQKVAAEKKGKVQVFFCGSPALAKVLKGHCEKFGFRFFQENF", "test": "NOX5-dependent H2O2 signal modulators, primary screen, NOX inhibitor project, cell-based, HEK293-NOX5, Amplex Red fluorescence (AID 1161)", "settings": "HEK293-NOX5, ionomycin, 45 min, higher = more signal"}}, "note": "Activity calls are given as the source filed them. Unless noted, no rule for the calls is given here.", "data": [{"smiles": "CC(C)C[C@H]1NC(=O)[C@H](C)NC(=O)[C@@]23C(=O)N[C@@H](Cc4ccccc4)C2[C@H](C)[C@@]2(C)O[C@H]2C3/C=C/C/C=C\\CNC1=O", "note": "(stereo not given in full)", "values": [{"measurement": "composite z-score", "setting": "[1]", "value": -0.0392}, {"measurement": "z-score", "setting": "[2]", "value": "0.288 (inactive)"}, {"measurement": "z-score", "setting": "[3]", "value": "0.325 (inactive)"}, {"measurement": "z-score", "setting": "[4]", "value": "2.03 (inactive)"}, {"measurement": "z-score", "setting": "[5]", "value": "-0.0505 (inactive)"}, {"measurement": "composite z-score", "setting": "[6]", "value": -0.442}, {"measurement": "composite z-score", "setting": "[7]", "value": -0.176}, {"measurement": "composite z-score", "setting": "[8]", "value": -1.09}, {"measurement": "composite z-score", "setting": "[9]", "value": 0.0821}, {"measurement": "composite z-score", "setting": "[10]", "value": 0.366}, {"measurement": "z-score", "setting": "[11]", "value": "-1.07 (inactive)"}, {"measurement": "composite z-score", "setting": "[12]", "value": -0.774}, {"measurement": "z-score", "setting": "[13]", "value": "2.71 (inactive)"}, {"measurement": "z-score", "setting": "[14]", "value": "-0.169 (inactive)"}, {"measurement": "z-score", "setting": "[15]", "value": "0.137 (inactive)"}, {"measurement": "z-score", "setting": "[16]", "value": "0.11 (inactive)"}, {"measurement": "z-score", "setting": "[17]", "value": 0.0246}, {"measurement": "z-score", "setting": "[18]", "value": "-0.232 (inactive)"}, {"measurement": "z-score", "setting": "[19]", "value": "0.83 (inactive)"}, {"measurement": "z-score", "setting": "[20]", "value": -0.234}]}, {"smiles": "C=CC[C@@]1(C(=O)NCC(O)CO)N=C(c2ccc(OCCCO)cc2)O[C@@H]1c1ccccc1", "note": "(stereo not given in full)", "values": [{"measurement": "composite z-score", "setting": "[1]", "value": 1.19}, {"measurement": "z-score", "setting": "[2]", "value": "-0.834 (inactive)"}, {"measurement": "z-score", "setting": "[3]", "value": "0.627 (inactive)"}, {"measurement": "z-score", "setting": "[4]", "value": "0.685 (inactive)"}, {"measurement": "z-score", "setting": "[5]", "value": "-0.458 (inactive)"}, {"measurement": "composite z-score", "setting": "[6]", "value": 0.145}, {"measurement": "composite z-score", "setting": "[7]", "value": 0.524}, {"measurement": "composite z-score", "setting": "[8]", "value": 0.373}, {"measurement": "composite z-score", "setting": "[9]", "value": 2.47}, {"measurement": "composite z-score", "setting": "[10]", "value": -0.702}, {"measurement": "z-score", "setting": "[11]", "value": "0.529 (inactive)"}, {"measurement": "composite z-score", "setting": "[12]", "value": 0.366}, {"measurement": "z-score", "setting": "[13]", "value": "22.6 (active)"}, {"measurement": "z-score", "setting": "[14]", "value": "4.36 (inactive)"}, {"measurement": "z-score", "setting": "[15]", "value": "1.12 (inactive)"}, {"measurement": "z-score", "setting": "[16]", "value": "0.394 (inactive)"}, {"measurement": "z-score", "setting": "[17]", "value": -0.0453}, {"measurement": "z-score", "setting": "[18]", "value": "0.325 (inactive)"}, {"measurement": "z-score", "setting": "[19]", "value": "1.02 (inactive)"}, {"measurement": "z-score", "setting": "[20]", "value": 1.69}]}, {"smiles": "Cc1ccc(-c2cccc(=O)o2)cc1", "values": [{"measurement": "composite z-score", "setting": "[1]", "value": 0.796}, {"measurement": "z-score", "setting": "[2]", "value": "-0.0525 (inactive)"}, {"measurement": "z-score", "setting": "[3]", "value": "1.07 (inactive)"}, {"measurement": "z-score", "setting": "[4]", "value": "-0.322 (inactive)"}, {"measurement": "z-score", "setting": "[5]", "value": "0.699 (inactive)"}, {"measurement": "composite z-score", "setting": "[6]", "value": -0.317}, {"measurement": "composite z-score", "setting": "[7]", "value": -0.0523}, {"measurement": "composite z-score", "setting": "[8]", "value": -0.495}, {"measurement": "composite z-score", "setting": "[9]", "value": -0.173}, {"measurement": "composite z-score", "setting": "[10]", "value": -0.0613}, {"measurement": "z-score", "setting": "[11]", "value": "-0.418 (inactive)"}, {"measurement": "composite z-score", "setting": "[12]", "value": -0.237}, {"measurement": "z-score", "setting": "[13]", "value": "5.81 (inactive)"}, {"measurement": "z-score", "setting": "[14]", "value": "1.02 (inactive)"}, {"measurement": "z-score", "setting": "[15]", "value": "-0.657 (inactive)"}, {"measurement": "z-score", "setting": "[16]", "value": "0.609 (inactive)"}, {"measurement": "z-score", "setting": "[17]", "value": -0.102}, {"measurement": "z-score", "setting": "[18]", "value": "0.498 (inactive)"}, {"measurement": "z-score", "setting": "[19]", "value": "-1.66 (inactive)"}, {"measurement": "z-score", "setting": "[20]", "value": 0.12}]}, {"smiles": "C=CCC(OC(C)=O)[C@@H]1[C@@H](N(Cc2ccc(-c3ccccc3)cc2)C(=O)Cc2ccc(OC)cc2)c2cc(OCCCO)ccc2N1C(=O)c1ccc(-c2ccccc2)cc1", "note": "(stereo not given in full)", "values": [{"measurement": "composite z-score", "setting": "[1]", "value": 0.0546}, {"measurement": "z-score", "setting": "[2]", "value": "-1.56 (inactive)"}, {"measurement": "z-score", "setting": "[3]", "value": "0.148 (inactive)"}, {"measurement": "z-score", "setting": "[4]", "value": "1.34 (inactive)"}, {"measurement": "z-score", "setting": "[5]", "value": "-0.522 (inactive)"}, {"measurement": "composite z-score", "setting": "[6]", "value": -0.0206}, {"measurement": "composite z-score", "setting": "[7]", "value": -0.0018}, {"measurement": "composite z-score", "setting": "[8]", "value": 0.0765}, {"measurement": "composite z-score", "setting": "[9]", "value": 0.0644}, {"measurement": "composite z-score", "setting": "[10]", "value": 1.16}, {"measurement": "z-score", "setting": "[11]", "value": "0.769 (inactive)"}, {"measurement": "composite z-score", "setting": "[12]", "value": 0.587}, {"measurement": "z-score", "setting": "[13]", "value": "1.09 (inactive)"}, {"measurement": "z-score", "setting": "[14]", "value": "0.969 (inactive)"}, {"measurement": "z-score", "setting": "[15]", "value": "0.0304 (inactive)"}, {"measurement": "z-score", "setting": "[16]", "value": "0.406 (inactive)"}, {"measurement": "z-score", "setting": "[17]", "value": 1}, {"measurement": "z-score", "setting": "[18]", "value": "0.713 (inactive)"}, {"measurement": "z-score", "setting": "[19]", "value": "0.878 (inactive)"}, {"measurement": "z-score", "setting": "[20]", "value": 2.49}]}]}
